From PubChem BioAssay
Activity calls are given as the source filed them. Unless noted, the rule behind the calls is not given here.

Columns and labels:
[1] = compound effects on lung adenocarcinoma cell viability – A549, calcein-AM fluorescence, 48 h, basal, profiling panel (AID 1162); details: higher = more signal; note: test concentration not given here
[2] = compound effects on differentiated 3T3-L1 adipocyte viability – cell-based, 3T3-L1 adipocytes, calcein-AM fluorescence, 48 h, basal, profiling panel (AID 1163); details: 3T3-L1 adipocytes viability, higher = more signal; note: test concentration not given here
[3] = compound effects on hepatocellular carcinoma cell viability – HepG2, calcein-AM fluorescence, 48 h, basal, profiling panel (AID 1164); details: higher = more signal; note: test concentration not given here
[4] = compound effects on multiple myeloma cell viability – MM1S, calcein-AM fluorescence, 48 h, basal, profiling panel (AID 1165); details: higher = more signal;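 note: viability of MM1S multiple myeloma cells under basal unstimulated conditions; test concentration not given here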
[5] = calcein-AM signal in unstimulated myeloma cells – cell-based, calcein-AM fluorescence, 48 h, PK04 Diversity Set, profiling panel (AID 1166); details: RPMI8226 myeloma viability, higher = more signal;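 note: cells grown under basal conditions without added stimulus; test concentration not given here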
[6] = JC-1 mitochondrial signal, unstimulated HepG2 cells – cell-based, JC-1 fluorescence, 24 h, 100 nL compound, profiling panel (AID 1167); details: HepG2 mitochondrial potential, higher = more signal; note: test concentration not given here
[7] = JC-1 mitochondrial signal, unstimulated adipocytes – cell-based, JC-1 fluorescence, 3T3-L1 adipocytes, 24 h, 100 nL compound, profiling panel (AID 1168); details: JC-1 mitochondrial fluorescence, higher = more signal, called active from +8 up or from −8 down; note: test concentration not given here
[8] = JC-1 mitochondrial signal, unstimulated myeloma cells – cell-based, JC-1 fluorescence, RPMI8226, 24 h, 100 nL compound, profiling panel (AID 1169); details: JC-1 mitochondrial potential fluorescence, higher = more signal; note: test concentration not given here
[9] = JC-1 mitochondrial signal, unstimulated MM1S myeloma – cell-based, JC-1 fluorescence, 24 h, 100 nL compound, profiling panel (AID 1170); details: MM1S mitochondrial potential, higher = more signal; note: test concentration not given here
[10] = resazurin metabolic signal in A549 cells – cell-based, resazurin fluorescence, 24 h, PK04 Diversity Set, profiling panel (AID 1171); details: A549 viability, higher = more signal, called active from +8 up or from −8 down; note: test concentration not given here
[11] = resazurin metabolic signal in HepG2 cells – cell-based, resazurin fluorescence, 24 h, PK04 Diversity Set, profiling panel (AID 1172); details: HepG2 viability, higher = more signal; note: test concentration not given here
[12] = budding yeast growth changes without added modifier – OD600, strain BY4716, 24 h, basal condition, primary screen (AID 1173); details: S. cerevisiae BY4716 growth, OD600, 24 h; higher = more signal, called active from +8 up or from −8 down
[13] = viability profiling in MM1S myeloma cells – cell-based, resazurin fluorescence, basal, 24 h, PK04 Diversity Set, profiling panel (AID 1174); details: higher = more signal, called active from +8 up or from −8 down; note: test concentration not given here
[14] = target: Dihydroorotate dehydrogenase (quinone), mitochondrial (Plasmodium falciparum (isolate 3D7)) (UniProt Q08210); assay: inhibition of P. falciparum DHODH – biochemical, C-terminal His tag, absorbance 600 nm, primary screen (AID 1175); details: PfDHODH enzyme, DCIP absorbance 600 nm; higher = more signal, called active from +8 up or from −8 down;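 note: recombinant parasite enzyme with a five histidine tag at its C terminus; test concentration not given here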
Dihydroorotate dehydrogenase (quinone), mitochondrial (Plasmodium falciparum (isolate 3D7)), sequence (Q08210 whole entry, looked up): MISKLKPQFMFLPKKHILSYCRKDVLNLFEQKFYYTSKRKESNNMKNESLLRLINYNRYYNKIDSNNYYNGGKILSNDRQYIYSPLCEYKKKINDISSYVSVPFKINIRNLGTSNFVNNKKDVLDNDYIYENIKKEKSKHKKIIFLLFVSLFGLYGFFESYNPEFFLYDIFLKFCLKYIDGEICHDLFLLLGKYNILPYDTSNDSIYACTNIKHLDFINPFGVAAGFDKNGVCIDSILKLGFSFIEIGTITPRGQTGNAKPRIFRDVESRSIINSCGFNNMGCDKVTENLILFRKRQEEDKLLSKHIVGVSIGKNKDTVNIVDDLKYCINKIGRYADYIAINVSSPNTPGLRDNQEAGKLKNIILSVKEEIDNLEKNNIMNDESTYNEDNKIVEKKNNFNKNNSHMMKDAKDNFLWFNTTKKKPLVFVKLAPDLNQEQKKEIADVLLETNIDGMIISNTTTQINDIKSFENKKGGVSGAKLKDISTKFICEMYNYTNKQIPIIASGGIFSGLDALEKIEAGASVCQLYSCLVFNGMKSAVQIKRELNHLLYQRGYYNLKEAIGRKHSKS

[15] = inhibition of PAO1 biofilm formation – strain PAO1, LB-PBS medium, absorbance 600 nm, primary screen (AID 1176); note: test concentration not given here; details: P. aeruginosa PAO1 growth/biofilm, A600, 12 h; higher = more signal
[16] = growth modulation of vineyard yeast isolate – strain RM11-1a, OD600, basal, 24 h, primary screen (AID 1177);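 note: cultures grown under basal conditions with no added stressor; test concentration not given here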; details: S. cerevisiae RM11-1a growth, OD600, 24 h; higher = more signal, called active from +8 up or from −8 down
[17] = growth of efflux-deficient E. coli DRC39 – strain DRC39, OD650, 24 h, E. coli filamentation inducers, primary screen (AID 1178);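 note: growth measured as culture turbidity by optical density at 650 nm; test concentration not given here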; details: E. coli DRC39 acrAB, higher = more signal, called active from +8 up or from −8 down
[18] = growth of efflux-deficient E. coli DRC39 – strain DRC39, OD650, 48 h, E. coli filamentation inducers, primary screen (AID 1179);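 note: screen aims at cell division blockers that make cells filament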; details: E. coli DRC39 delta-acrAB growth, higher = more signal, called active from +8 up or from −8 down
[19] = viability profiling in RPMI8226 myeloma cells – cell-based, resazurin fluorescence, basal, 24 h, PK04 Diversity Set, profiling panel (AID 1180); details: higher = more signal;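 note: RPMI8826 multiple myeloma cell line at 5000 cells per well; test concentration not given here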
[20] = target: E3 ubiquitin-protein ligase XIAP (Homo sapiens) (UniProt P98170); assay: small molecules binding XIAP protein – biophysical, small-molecule microarray, fluorescence 635 nm, primary screen (AID 1181); details: higher = more signal;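 note: score merges 667 nm emission and signal to noise over triplicate slides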
E3 ubiquitin-protein ligase XIAP (Homo sapiens), sequence (P98170 whole entry, looked up): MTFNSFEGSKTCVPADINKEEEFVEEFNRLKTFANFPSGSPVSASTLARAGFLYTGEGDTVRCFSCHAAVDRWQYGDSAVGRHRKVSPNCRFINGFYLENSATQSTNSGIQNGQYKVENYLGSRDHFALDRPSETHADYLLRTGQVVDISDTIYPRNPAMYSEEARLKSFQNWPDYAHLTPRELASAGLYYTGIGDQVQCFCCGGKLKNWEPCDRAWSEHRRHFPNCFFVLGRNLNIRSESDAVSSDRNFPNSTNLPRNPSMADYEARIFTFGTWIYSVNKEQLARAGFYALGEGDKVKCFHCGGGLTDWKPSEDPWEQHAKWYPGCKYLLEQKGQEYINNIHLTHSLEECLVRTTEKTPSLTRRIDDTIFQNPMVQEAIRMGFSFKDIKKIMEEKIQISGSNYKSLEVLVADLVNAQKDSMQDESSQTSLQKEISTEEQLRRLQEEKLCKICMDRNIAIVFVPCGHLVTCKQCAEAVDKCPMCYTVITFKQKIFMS

Structure (SMILES) | z-score [1] | z-score [2] | z-score [3] | z-score [4] | z-score [5] | z-score [6] | z-score [7] | z-score [8] | z-score [9] | z-score [10] | z-score [11] | z-score [12] | z-score [13] | composite z-score [14] | z-score [15] | z-score [16] | z-score [17] | z-score [18] | z-score [19] | composite z-score [20]
CCCCCCc1nc(-c2ccc(OC)nc2)c(C)c2c1[Si](C(C)C)(C(C)C)OC2 | -0.405 | 1.26 | 0.002 | -2.26 | -2.79 | 0.103 | 0.251 (inactive) | -0.641 | 0.498 | 0.863 (inactive) | 0.167 | -0.121 (inactive) | 1.86 (inactive) | -3 (inactive) | 0.444 (inactive) | -0.745 (inactive) | 0.746 (inactive) | -0.0026 (inactive) | 0.781 | 0.128
C=CCNC(=O)[C@@H]1[C@H]2C(=O)O[C@H](c3ccccc3)[C@H](c3ccccc3)N2[C@H](c2ccc(O)cc2)[C@@]12C(=O)Nc1ccc(C#CC3=CCCCC3)cc12 | 0.0719 | 0.266 | -3.89 | -3.35 | -4.57 | -1.42 | 1.38 (inactive) | -1.15 | -1.2 | -1.48 (inactive) | -0.496 | 0.233 (inactive) | -3.25 (inactive) | -0.691 (inactive) | 1.66 (inactive) | 1.28 (inactive) | -0.33 (inactive) | 0.254 (inactive) | -6.25 | 0.28
C=CC[C@]1(C(=O)NCCN2CCOCC2)N=C(c2ccc(OCCCO)cc2)O[C@H]1c1ccccc1 | -0.139 | -0.0761 | -0.0656 | -0.736 | 0.0634 | -0.607 | -0.442 (inactive) | -0.176 | -0.255 | 1.63 (inactive) | 0.543 | -0.916 (inactive) | 0.635 (inactive) | 0.507 (inactive) | 0.509 (inactive) | -0.548 (inactive) | -0.0082 (inactive) | -0.864 (inactive) | 0.749 | -0.0351
Cc1ccc(S[C@]2(C(=O)NCc3ccccc3)CC(=O)N(Cc3ccccc3C(F)(F)F)[C@@H]2c2ccc(CO)cc2I)cc1 | 1.13 | 0.615 | 0.024 | -2.39 | -2.16 | -0.741 | -0.841 (inactive) | -0.491 | -0.518 | 1.15 (inactive) | 0.213 | -5.1 (inactive) | -2.36 (inactive) | -1.44 (inactive) | -0.239 (inactive) | -1.54 (inactive) | 0.506 (inactive) | -0.0277 (inactive) | -1.28 | -0.135
